Measurements: the supplement of paper PMC10849652
Targets with a hit are over-represented here; the source holds about 7,900 in all. About 0.6% of all pairs of compound and target were hits. Values without a mark were called inactive.

Legend:
Experiment in all cases: log2 fold change, soluble protein after heating vs DMSO (PISA); higher = thermal stabilisation; K562 cells, 10 uM, 30 min; active = over 0.2 and 3.5 SD of the protein, either way, in both replicates (recomputed)
erlotinib = compound: C#Cc1cccc(Nc2ncnc3cc(OCCOC)c(OCCOC)cc23)c1 [erlotinib]
How it was run: (§1)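 Soluble protein was defined as the supernatant after 21,000xg for 90 min. It came from K562 cells at 2×10^6 cells/mL given 10 μM compound for 30 min, heated in aliquots for 3 min across 48°C-58°C, pooled, and extracted in PBS with 0.5% NP-40 at 4°C, and was quantified by TMTpro 16plex LC-MS/MS with equalised channel sums. Thermal stability against control samples, from duplicates, is reported as log2 fold change.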

[1] = compound: C/C(=N\NC(=O)C1=CC(=CC=C1)S(=O)(=O)N2CCOCC2)/C3=C(C=CC(=C3)Cl)O
How it was run: as §1

[2] = compound: C1=CC(=C(C=C1Cl)C2=NC3=NC=CN=C3C(=N2)NC4=CC=NC=C4)F
How it was run: as §1

[3] = compound: C1=CC(=CC=C1C2=NC3=C(N2)C=C(C=C3)C(=O)N)OC4=CC=C(C=C4)Cl
How it was run: as §1

[4] = compound: C1=CC2=C(C=CC(=C2)/C=C\3/C(=O)NC(=NCC4=CC=CS4)S3)N=C1
How it was run: as §1

[5] = compound: C1=CC2=NC=CN=C2C=C1/C=C/3\C(=O)NC(=O)S3
How it was run: as §1

[6] = compound: C1=CC=C(C=C1)C2=NC(=C(N2)C3=CC=NC=C3)C4=CC(=C(C=C4)Cl)O
How it was run: as §1

[7] = compound: C1=CC=C2C(=C1)C3=NNC4=CC=CC(=C43)C2=O
How it was run: as §1

[8] = compound: C1CCN(C1)C(=O)NC2=CC=CC(=C2)NC3=NC=C(C(=N3)NCCC4=CN=CN4)Br
How it was run: as §1

[9] = compound: C1CN(CCC1(CC2=CC=C(C=C2)Cl)N)C3=NC=NC4=C3C=CN4
How it was run: as §1

Chain of UniProt Q9BWT6 (Q9BWT6 whole entry, looked up): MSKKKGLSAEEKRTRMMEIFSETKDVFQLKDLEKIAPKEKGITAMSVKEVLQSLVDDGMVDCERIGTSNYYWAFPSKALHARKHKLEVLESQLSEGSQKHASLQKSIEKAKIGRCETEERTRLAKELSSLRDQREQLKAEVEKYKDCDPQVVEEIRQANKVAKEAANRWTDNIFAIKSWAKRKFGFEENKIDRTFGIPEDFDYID
Chain of UniProt Q8NBF2 (Q8NBF2 whole entry, looked up): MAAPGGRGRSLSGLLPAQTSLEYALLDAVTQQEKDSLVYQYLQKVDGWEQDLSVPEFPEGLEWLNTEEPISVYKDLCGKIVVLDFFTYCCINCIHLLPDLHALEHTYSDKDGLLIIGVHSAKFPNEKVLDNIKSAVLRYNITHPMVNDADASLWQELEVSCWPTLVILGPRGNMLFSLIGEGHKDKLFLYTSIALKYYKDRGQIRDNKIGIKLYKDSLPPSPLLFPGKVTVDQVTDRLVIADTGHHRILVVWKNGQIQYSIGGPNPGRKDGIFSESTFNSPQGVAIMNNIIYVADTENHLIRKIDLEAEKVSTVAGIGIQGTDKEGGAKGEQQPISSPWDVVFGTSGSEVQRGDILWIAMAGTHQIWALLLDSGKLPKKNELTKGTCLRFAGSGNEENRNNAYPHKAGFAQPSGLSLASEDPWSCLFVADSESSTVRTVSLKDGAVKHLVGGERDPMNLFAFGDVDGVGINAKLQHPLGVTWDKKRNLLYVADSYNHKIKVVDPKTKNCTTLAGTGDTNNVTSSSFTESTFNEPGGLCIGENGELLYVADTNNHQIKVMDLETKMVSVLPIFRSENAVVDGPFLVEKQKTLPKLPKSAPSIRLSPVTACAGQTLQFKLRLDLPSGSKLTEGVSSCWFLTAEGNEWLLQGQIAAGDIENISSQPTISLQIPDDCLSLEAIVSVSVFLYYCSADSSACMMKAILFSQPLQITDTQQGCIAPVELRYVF
Chain of UniProt O60361 (O60361 whole entry, looked up): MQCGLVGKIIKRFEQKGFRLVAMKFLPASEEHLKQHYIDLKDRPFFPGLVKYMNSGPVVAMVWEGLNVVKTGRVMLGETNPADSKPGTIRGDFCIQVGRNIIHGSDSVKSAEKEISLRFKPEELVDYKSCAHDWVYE
Chain of UniProt Q9BSU3 (Q9BSU3 whole entry, looked up): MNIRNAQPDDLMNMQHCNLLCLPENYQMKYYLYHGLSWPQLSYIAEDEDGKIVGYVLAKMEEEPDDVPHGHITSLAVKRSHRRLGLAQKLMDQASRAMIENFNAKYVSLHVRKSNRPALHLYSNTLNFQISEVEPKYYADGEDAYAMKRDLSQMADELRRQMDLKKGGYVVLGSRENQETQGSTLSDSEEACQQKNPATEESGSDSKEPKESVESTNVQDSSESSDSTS
Chain of UniProt Q9BZF1 (Q9BZF1 whole entry, looked up): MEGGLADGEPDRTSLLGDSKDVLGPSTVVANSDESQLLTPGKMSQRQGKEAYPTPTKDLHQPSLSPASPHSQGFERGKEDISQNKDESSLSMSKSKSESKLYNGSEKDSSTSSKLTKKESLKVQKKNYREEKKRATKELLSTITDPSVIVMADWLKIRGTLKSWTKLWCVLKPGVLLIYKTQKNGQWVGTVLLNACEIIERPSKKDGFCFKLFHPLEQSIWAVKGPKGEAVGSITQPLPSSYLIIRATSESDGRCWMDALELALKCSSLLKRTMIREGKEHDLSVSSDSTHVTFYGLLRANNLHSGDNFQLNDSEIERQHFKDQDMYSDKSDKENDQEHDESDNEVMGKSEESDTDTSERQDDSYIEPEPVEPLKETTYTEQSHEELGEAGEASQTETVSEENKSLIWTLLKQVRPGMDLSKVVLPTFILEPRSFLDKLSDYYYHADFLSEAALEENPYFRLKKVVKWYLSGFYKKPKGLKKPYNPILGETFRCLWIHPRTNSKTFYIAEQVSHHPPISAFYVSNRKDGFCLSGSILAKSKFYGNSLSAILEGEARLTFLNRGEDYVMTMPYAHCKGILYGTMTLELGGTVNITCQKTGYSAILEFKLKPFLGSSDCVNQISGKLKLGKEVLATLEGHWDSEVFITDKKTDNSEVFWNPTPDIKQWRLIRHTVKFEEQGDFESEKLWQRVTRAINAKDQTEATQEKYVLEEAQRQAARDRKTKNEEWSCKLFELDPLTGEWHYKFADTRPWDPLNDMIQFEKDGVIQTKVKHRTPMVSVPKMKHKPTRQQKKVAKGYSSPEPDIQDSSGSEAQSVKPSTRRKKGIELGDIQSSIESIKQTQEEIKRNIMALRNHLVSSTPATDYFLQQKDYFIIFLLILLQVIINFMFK
Chain of UniProt Q6N063 (Q6N063 whole entry, looked up): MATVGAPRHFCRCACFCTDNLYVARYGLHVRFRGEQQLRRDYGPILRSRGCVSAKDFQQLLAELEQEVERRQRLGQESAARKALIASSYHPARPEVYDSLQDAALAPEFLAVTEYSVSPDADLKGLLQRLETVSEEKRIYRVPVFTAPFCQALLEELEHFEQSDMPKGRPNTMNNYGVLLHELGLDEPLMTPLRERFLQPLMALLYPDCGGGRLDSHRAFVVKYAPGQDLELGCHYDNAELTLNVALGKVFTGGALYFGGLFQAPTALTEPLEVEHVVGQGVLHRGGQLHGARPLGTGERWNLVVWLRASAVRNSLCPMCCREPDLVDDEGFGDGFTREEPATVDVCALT
Chain of UniProt Q9Y2I1 (Q9Y2I1 whole entry, looked up): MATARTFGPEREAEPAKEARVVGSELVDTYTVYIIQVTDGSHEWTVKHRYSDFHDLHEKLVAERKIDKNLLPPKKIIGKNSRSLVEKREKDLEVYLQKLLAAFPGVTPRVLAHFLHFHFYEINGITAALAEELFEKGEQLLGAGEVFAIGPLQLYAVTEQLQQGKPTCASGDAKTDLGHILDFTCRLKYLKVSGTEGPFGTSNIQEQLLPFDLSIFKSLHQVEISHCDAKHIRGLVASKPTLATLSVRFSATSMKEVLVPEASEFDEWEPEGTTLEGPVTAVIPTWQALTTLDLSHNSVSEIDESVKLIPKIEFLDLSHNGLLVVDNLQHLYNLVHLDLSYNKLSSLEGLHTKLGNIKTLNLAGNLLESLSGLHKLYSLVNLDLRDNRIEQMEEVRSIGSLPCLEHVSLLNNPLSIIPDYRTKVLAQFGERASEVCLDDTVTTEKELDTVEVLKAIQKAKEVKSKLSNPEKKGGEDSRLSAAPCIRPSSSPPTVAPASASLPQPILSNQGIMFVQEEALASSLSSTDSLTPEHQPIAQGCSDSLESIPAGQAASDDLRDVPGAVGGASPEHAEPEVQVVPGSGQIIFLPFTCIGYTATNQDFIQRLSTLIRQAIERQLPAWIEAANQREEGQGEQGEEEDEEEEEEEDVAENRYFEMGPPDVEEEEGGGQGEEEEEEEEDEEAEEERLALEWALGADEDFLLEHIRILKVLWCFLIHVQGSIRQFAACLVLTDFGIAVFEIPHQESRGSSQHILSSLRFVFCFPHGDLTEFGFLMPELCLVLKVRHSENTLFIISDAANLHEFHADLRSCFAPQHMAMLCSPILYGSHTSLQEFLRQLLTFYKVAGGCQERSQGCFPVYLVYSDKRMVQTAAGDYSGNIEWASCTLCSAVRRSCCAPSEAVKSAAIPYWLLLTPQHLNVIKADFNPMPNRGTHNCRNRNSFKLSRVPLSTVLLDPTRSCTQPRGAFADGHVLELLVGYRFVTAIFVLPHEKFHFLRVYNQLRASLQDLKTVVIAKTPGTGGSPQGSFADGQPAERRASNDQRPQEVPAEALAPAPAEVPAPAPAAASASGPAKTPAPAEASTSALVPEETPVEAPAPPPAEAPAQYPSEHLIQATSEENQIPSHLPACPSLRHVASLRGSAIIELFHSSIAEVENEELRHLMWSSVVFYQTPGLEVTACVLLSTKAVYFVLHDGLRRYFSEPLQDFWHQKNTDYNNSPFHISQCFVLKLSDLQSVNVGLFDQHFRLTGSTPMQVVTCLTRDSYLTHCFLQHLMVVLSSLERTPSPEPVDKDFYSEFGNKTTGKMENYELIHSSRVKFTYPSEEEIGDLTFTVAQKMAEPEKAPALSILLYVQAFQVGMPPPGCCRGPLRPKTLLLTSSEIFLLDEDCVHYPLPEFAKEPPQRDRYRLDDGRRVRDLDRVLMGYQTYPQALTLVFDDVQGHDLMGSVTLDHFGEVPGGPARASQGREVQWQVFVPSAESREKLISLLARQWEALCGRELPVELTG
Chain of UniProt Q16621 (Q16621 whole entry, looked up): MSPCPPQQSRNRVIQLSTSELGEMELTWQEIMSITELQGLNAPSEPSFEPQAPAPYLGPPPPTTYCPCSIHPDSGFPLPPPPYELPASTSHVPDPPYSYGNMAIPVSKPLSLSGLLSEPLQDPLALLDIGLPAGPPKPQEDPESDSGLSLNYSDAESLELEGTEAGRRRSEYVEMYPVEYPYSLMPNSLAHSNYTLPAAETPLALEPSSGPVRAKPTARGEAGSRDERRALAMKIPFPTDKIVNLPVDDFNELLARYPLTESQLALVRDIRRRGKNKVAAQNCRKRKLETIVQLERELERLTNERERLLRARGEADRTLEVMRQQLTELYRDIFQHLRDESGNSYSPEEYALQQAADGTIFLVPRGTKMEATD
Chain of UniProt O75323 (O75323 whole entry, looked up): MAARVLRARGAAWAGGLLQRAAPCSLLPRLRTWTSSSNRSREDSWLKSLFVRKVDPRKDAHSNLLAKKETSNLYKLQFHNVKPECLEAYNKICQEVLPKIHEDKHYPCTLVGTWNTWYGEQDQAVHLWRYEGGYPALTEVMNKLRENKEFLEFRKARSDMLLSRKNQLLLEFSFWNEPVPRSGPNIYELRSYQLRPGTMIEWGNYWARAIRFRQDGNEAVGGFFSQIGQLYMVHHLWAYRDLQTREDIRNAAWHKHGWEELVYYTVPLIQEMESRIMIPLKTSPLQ
Chain of UniProt Q9UH92 (Q9UH92 whole entry, looked up): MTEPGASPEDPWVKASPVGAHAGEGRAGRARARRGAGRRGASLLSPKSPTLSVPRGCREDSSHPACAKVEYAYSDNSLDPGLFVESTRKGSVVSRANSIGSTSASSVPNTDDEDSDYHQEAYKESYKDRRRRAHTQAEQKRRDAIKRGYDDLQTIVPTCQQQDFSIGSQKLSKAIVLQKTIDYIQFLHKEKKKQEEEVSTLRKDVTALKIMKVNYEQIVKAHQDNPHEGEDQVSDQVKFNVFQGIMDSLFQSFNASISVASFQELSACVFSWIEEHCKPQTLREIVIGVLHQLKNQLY

| Target | log2 fold change (erlotinib) | log2 fold change [1] | log2 fold change [2] | log2 fold change [3] | log2 fold change [4] | log2 fold change [5] | log2 fold change [6] | log2 fold change [7] | log2 fold change [8] | log2 fold change [9] |
| --- | --- | --- | --- | --- | --- | --- | --- | --- | --- | --- |
| NFE2 (UniProt Q16621) | 0.009 | 0.005 | -0.025 | -0.001 | -0.002 | 0.158 | -0.012 | -0.009 | -0.02 | -0.019 |
| MLX (UniProt Q9UH92) | 0.038 | 0.135 | -0.057 | 0.062 | 0.032 | -0.094 | -0.041 | -0.076 | -0.012 | -0.143 |
| MRPS26 (UniProt Q9BYN8) | -0.081 | 0.004 | 0.004 | 0.157 | 0.038 | 0.088 | -0.042 | 0.06 | -0.19 | 0.024 |
| NFATC2 (UniProt Q13469) | -0.049 | 0.147 | -0.002 | 0.012 | 0.04 | -0.132 | 0.053 | -0.109 | -0.201 | 0.007 |
| NEU1 (UniProt Q99519) | 0.001 | -0.05 | -0.027 | 0.101 | 0.003 | 0 | -0.018 | -0.011 | 0.012 | -0.047 |
| MRPS25 (UniProt P82663) | -0.069 | -0.023 | -0.022 | 0.084 | -0.048 | 0 | 0.083 | 0.061 | -0.036 | -0.068 |
| NIPSNAP2 (UniProt O75323) | 0.024 | 0.065 | 0.076 | 0.106 | 0.044 | -0.079 | 0.071 | 0.041 | 0.01 | 0.007 |
| PAAF1 (UniProt Q9BRP4) | 0.038 | 0.032 | 0.097 | 0.068 | -0.009 | 0.009 | 0.027 | 0 | 0.003 | 0.009 |
| OGFOD2 (UniProt Q6N063) | -0.051 | -0.283 (active) | -0.047 | 0.011 | 0.089 | 0.14 | 0.004 | 0.041 | 0.023 | 0.017 |
| NECTIN2 (UniProt Q92692) | 0.002 | 0.005 | 0.064 | -0.006 | 0.002 | 0.008 | -0.04 | -0.041 | -0.045 | 0.077 |
| OAT (UniProt P04181) | 0.063 | 0.099 | 0.045 | -0.091 | 0.042 | -0.151 | -0.183 | -0.001 | -0.037 | -0.023 |
| MRPS9 (UniProt P82933) | -0.057 | -0.019 | -0.087 | 0.137 | 0.019 | 0.04 | 0.023 | 0.043 | 0.002 | -0.095 |
| MTOR (UniProt P42345) | 0.015 | 0.041 | 0.021 | -0.011 | 0.036 | 0.047 | 0.034 | -0.004 | 0.065 | -0.03 |
| NA, A0A096LPI6 | -0.009 | -0.009 | 0.047 | 0.02 | -0.051 | 0.04 | 0.023 | -0.004 | 0.008 | 0.035 |
| NAA11 (UniProt Q9BSU3) | -0.023 | -0.012 | -0.033 | 0.06 | 0.158 | -0.207 | -0.023 | -0.032 | -0.108 | 0.167 |
| NME2P1 (UniProt O60361) | 0.147 | 0.012 | 0.147 | 0.03 | 0.04 | 0.137 | -0.163 | 0.026 | 0.076 | 0.078 |
| NISCH (UniProt Q9Y2I1) | 0.141 | 0.1 | -0.083 | 0.026 | 0.089 | 0.068 | 0.044 | -0.144 | 0.039 | -0.032 |
| MRPS2 (UniProt Q9Y399) | 0.004 | -0.064 | -0.083 | 0.052 | 0.093 | 0.01 | 0.083 | -0.033 | -0.01 | -0.112 |
| NCAPG (UniProt Q9BPX3) | -0.007 | 0.114 | 0.013 | -0.03 | 0.005 | 0.002 | 0.027 | 0.043 | -0.044 | -0.104 |
| NDUFA6 (UniProt P56556) | 0.014 | 0.133 | 0.11 | -0.015 | -0.045 | 0.002 | 0.104 | 0.042 | -0.031 | -0.008 |
| NRDC isoform 2 (UniProt O43847) | -0.016 | 0.081 | 0.012 | -0.024 | 0.021 | 0.024 | 0.027 | 0.057 | -0.046 | 0.049 |
| NR2C2AP isoform 2 (UniProt Q86WQ0) | 0.032 | 0.028 | -0.013 | 0.048 | 0.041 | 0.026 | -0.08 | -0.134 | -0.089 | -0.013 |
| OSBPL8 (UniProt Q9BZF1) | 0.243 | 0.156 | -0.212 | 0.021 | 0.005 | -0.028 | 0.077 | -0.005 | -0.048 | -0.085 |
| NNT (UniProt Q13423) | -0.008 | 0.051 | 0.089 | -0.012 | 0.044 | 0.01 | 0.005 | -0.005 | -0.001 | 0.043 |
| MND1 (UniProt Q9BWT6) | -0.068 | 0.034 | -0.003 | -0.002 | -0.011 | 0.015 | -0.019 | 0.009 | -0.081 | -0.017 |
| NDUFB7 (UniProt P17568) | -0.027 | 0.015 | 0.038 | 0.04 | -0.011 | 0.061 | 0.031 | -0.007 | 0.037 | 0.041 |
| MSH6 (UniProt P52701) | 0.286 | 0.224 | 0.096 | 0.002 | 0.167 | 0 | 0.102 | 0.137 | -0.095 | -0.143 |
| NHLRC2 (UniProt Q8NBF2) | 0.035 | 0 | -0.059 | 0.057 | 0.065 | -0.074 | -0.114 | 0.042 | 0.051 | 0.001 |
| NDUFAF6 (UniProt Q330K2) | 0.028 | -0.009 | 0.059 | 0.058 | 0.071 | 0.12 | 0.065 | -0.051 | 0.049 | 0.074 |
| NMT1 (UniProt P30419) | -0.002 | 0.001 | 0.039 | -0.009 | -0.01 | 0.07 | -0.002 | 0.05 | 0.036 | -0.363 (active) |
